High-throughput results (PubChem)
Sampled rows, rich in hits. Any-hit rate of the full collection: about 7.5%.
SMN2 splice up – increases expression of the SMN2 splice variant; Potency, µM (top dose mostly 46.1 µM), without a hit: at the highest dose activity change, positive = activation, hits mostly activators; actives 2.8% (n = 210,000); HEK293 SMN2-luciferase splicing reporter, luminescence, 30-36 h; note: % of control where 0% means no effect; nearly all actives have a fitted effect of over 55% in size
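qHTS luciferase splicing reporter: luminescence rises when SMN2 exon 7 is included in transfected HEK293 cells. Compound exposure lasted 30-36 h at 37C, with 4.5 mM final sodium butyrate as control, followed by a ONE-Glo read.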
Rab9 promoter act – activators of Rab9 promoter; Huh7 Rab9 promoter-luciferase reporter, luminescence, 24 h; Potency, µM (highest dose often 9.22 µM), for the others: at the highest dose activation, negative = inhibition, actives largely listed as activators; actives 2.8% (n = 320,000); note: % of control where 0% means no effect; nearly all actives have a fitted effect of over 60% in size
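Using Huh7 cells stably transfected with Rab9 promoter–luciferase, compounds were incubated 24 h at 37 °C, 5% CO2; luciferase luminescence was read 10 min after reagent addition.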
ELG1 genotox – inducers of genotoxicity in HEK293T ELG1-luciferase cells. Potency, µM (titrated, usually from 46 µM), for the others: at the highest dose activity change, positive = activation, most hits filed as activators. actives 1.3% (n = 330,000). AID 504466. HEK293T ELG1-luciferase reporter, luminescence, 16 h; note: % of control where 0% means no effect; nearly all actives have a fitted effect of over 60% in size
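Screening used a luciferase reporter fused to human ELG1 in HEK293T cells. Luminescence was read on a CCD plate imager after 16 hr exposure and 30 min ONE-Glo incubation.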
FLuc modulator – firefly luciferase modulation, counter-screen for miR-21 project | purified FLuc, Km substrates, luminescence inhibition | actives 6.9% (n = 360,000) | Potency, µM (top dose mostly 57.5 µM), without a hit: top-dose activity change, negative = inhibition, actives largely listed as inhibitors | P08659 | AID 588342;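 note: plate controls were vehicle for no effect and reference inhibitor for full effect; nearly all actives have a fitted effect of over 55% in size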
Target sequence (P08659 whole entry, looked up): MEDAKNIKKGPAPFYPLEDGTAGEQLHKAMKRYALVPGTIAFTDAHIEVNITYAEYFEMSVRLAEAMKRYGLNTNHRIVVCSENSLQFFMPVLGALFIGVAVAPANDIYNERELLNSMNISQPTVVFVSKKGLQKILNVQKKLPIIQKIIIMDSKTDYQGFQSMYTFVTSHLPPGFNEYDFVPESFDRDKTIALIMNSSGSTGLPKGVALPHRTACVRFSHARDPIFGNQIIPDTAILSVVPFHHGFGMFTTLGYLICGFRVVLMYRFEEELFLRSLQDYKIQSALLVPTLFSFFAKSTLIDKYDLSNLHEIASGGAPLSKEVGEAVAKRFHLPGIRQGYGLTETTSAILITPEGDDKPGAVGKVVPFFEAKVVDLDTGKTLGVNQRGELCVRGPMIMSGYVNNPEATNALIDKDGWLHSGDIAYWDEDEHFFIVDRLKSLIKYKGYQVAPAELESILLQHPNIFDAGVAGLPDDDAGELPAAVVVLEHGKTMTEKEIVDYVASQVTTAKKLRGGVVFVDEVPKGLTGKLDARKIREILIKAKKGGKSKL
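Purified P. pyralis luciferase (10nM final) with 10uM D-luciferin and 10uM ATP (Km levels) in 50mM Tris acetate pH 7.5, 10mM Mg acetate, 0.01% Tween-20, 0.05% BSA; qHTS 6-point titration, ~60 µM downward; luminescence read.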
KinaseGlo FLuc – blocks Kinase-Glo luciferase, a counter-screen artifact. Kinase-Glo luciferase, ATP luminescence, 8 min. actives 0.28% (n = 200,000). Potency, µM (top dose mostly 38.3 µM), for inactives: top-dose activity change, negative = inhibition, most hits filed as inhibitors; note: % is set by controls: 0 for no effect and ±100 for the full control effect; nearly all actives have a fitted effect of over 60% in size
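Light output from Kinase-Glo luciferase with luciferin and 10 uM ATP in 50 mM imidazole pH 7.2, KCl, MgCl2, Tween 20, BSA; compound pin-delivered, 8-min ambient incubation, then luminescence read.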
NPC1 promoter act – activators of NPC1 promoter; actives 2.4% (n = 320,000); Potency, µM (titrated, usually from 9.22 µM), without a hit: at the top dose activation, most hits filed as activators; AID 485313; Huh7 NPC1 promoter luciferase reporter, 24 h; note: % of control where 0% means no effect; nearly all actives have a fitted effect of over 60% in size
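Cells: Huh7 expressing luciferase under the NPC1 promoter, 1500/well. Seeded 2 h, compound added, incubated 24 h at 37 °C. Luciferase reagent, 10 min ambient, then luminescence.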
The depositor's hits bear a star; u = inconclusive; x = no result shown; [ ] = remark or other dose. Calls come from the whole dose curve; as a rule, active = well fitted curve in the direction sought with a large enough effect; inconclusive = small, poorly fitted or top-dose-only effect, or another doubt; inactive = no such curve, though single readings can be large; an effect the other way counts as inactive or inconclusive. Potency is the fitted concentration of half-maximal effect.

SMILES	SMN2 splice up	Rab9 promoter act	ELG1 genotox	FLuc modulator	KinaseGlo FLuc	NPC1 promoter act
O=C(Nc1cccc(O)c1)c1cc(-c2ccco2)on1	10.6%	1.5%	u	0.953µM*	-5.2%	-2.0%
O=C(Nc1ccc(N2CCCCC2)cc1)c1ccc2c(c1)OCCO2	-24.5%	1.41µM*	3.0%	1.69µM*	-17.1%	u
COc1ccc(CCN(C)C(=O)C2CCN(C(=O)Nc3ccccc3)CC2)cc1OC	x	19.3%	1.7%	-3.7%	x	14.1%
O=C(c1ccc(F)cc1)c1ccc(N2CCCCC2)cc1	x	2.51µM*	u	6.75µM*	x	2.82µM*
O=C(Nc1ccc(N2CCCCC2)cc1)c1ccc(F)cc1	3.55µM*	0.447µM*	1.64µM*	1.2µM*	-10.7%	0.891µM*
COc1ccc(CC(=O)Nc2cccc(-c3cn4ccccc4n3)c2)cc1	24.7%	23.1%	-3.1%	8.49µM*	-4.6%	1.6%
CN(CC(=O)Nc1ccc(F)cc1)C(=O)c1ccc2ccccc2n1	x	-0.8%	0.8%	-1.9%	x	-3.2%
O=C(COC(=O)c1cc(Cl)nc2ccccc12)c1ccc(Cl)cc1	-6.9%	-0.4%	-1.1%	u	4.3%	-1.5%
Cc1cccc(NC(=O)Nc2cccc(F)c2)n1	11.4%	u	u	13.5µM*	-2.2%	u
N#C/C(=C\c1ccncc1)c1ccccn1	x	5.6%	-4.3%	-2.7%	x	-2.8%
c1ccc(-c2cnc(CSc3nnc4ccccn34)o2)cc1	11.2µM*	1µM*	4.11µM*	10.7µM*	-6.4%	1.58µM*
COc1ccccc1NC(=O)COC(=O)C12CC3CC(CC(Br)(C3)C1)C2	x	x	0.9%	x	x	x
Cc1ccc(CN2CCSc3ccc(C(=O)N4CCN(c5cccc(C)c5C)CC4)cc32)cc1	-21.4%	x	x	-2.3%	x	x
Cc1ccc(C)n1-c1c(C(=O)NCC(C)c2ccccc2)sc2ncccc12 (configuration not stated)	x	x	x	-0.4%	x	x
COc1cc(SC)ccc1C(=O)Nc1ccc(OCC(=O)N2CCOCC2)cc1	x	1.78µM*	u	0.477µM*	x	2.82µM*
COC(=O)NCc1c(C)nn(-c2ccccc2)c1-n1cccc1	-0.6%	x	x	-15.7%	x	x
CCOC(=O)CNC(=O)c1sc(NC(=O)c2ccccc2F)nc1C	x	u	9.2µM*	10.7µM*	x	u
COc1cccc(-n2c(SCC(=O)Nc3cccc(C)c3)nc3c([nH]c4ccccc43)c2=O)c1	x	x	x	4.9%	x	x
CCOc1ccccc1NC(=O)C1CCCN(c2ncnc3onc(-c4ccc(F)cc4)c23)C1 (configuration not stated)	x	x	x	-7.9%	x	x
Cc1ccc(C)c(N2CCN(C(=O)CCCCCn3c(=O)[nH]c4ccccc4c3=O)CC2)c1	x	x	x	-12.2%	x	x
Cc1ccc(C(=O)NCC(=O)OCc2cc(=O)n3ccsc3n2)cc1	x	x	x	-0.3%	x	x
O=C(/C=C/c1ccc(F)cc1)N1CCc2ccccc2C1	x	2.51µM*	16.8%	10.7µM*	x	u
Cc1c(CCC(=O)O)c(=O)oc2cc3oc4c(c3cc12)CCCC4	x	5.2%	10.1%	6.01µM*	x	2.1%
O=C(COC(=O)c1ccccc1)NC(=O)NC1CCCC1	x	-2.9%	1.8%	-5.0%	x	-1.8%
O=C1CN(c2nc(-c3cccnc3)nc3sc4c(c23)CCCC4)CCN1	u	-3.4%	-1.9%	u	7.0%	-0.3%
SMILES	SMN2 splice up	Rab9 promoter act	ELG1 genotox	FLuc modulator	KinaseGlo FLuc	NPC1 promoter act
O=C(/C=C/c1cccnc1)c1ccccc1O	x	-0.9%	8.3%	16.9µM*	x	-4.0%
CCN(CC)S(=O)(=O)c1cccc(C(=O)N/N=C/c2cccc(O)c2O)c1	-66.8%	-2.5%	u	8.49µM*	1.4%	-6.9%
COc1ccc(NC(=O)c2ccc3[nH]c(=O)c(=O)[nH]c3c2)c(OC)c1	x	-1.6%	0.2%	-1.7%	x	-2.9%
Cc1cc(C)c2c(=O)cc(C(=O)Nc3sc4c(c3C(=O)NCc3ccccc3)CCCC4)oc2c1	2.1%	x	x	2.4%	x	x
CCOC(=O)C1CCN(C(=O)/C=C/c2ccccc2)CC1	11.2µM*	1.12µM*	13.8%	23.9µM*	-1.6%	1.41µM*
Cc1ccc(Nc2nc(N)c3ccccc3n2)cc1C	x	0.501µM*	u	0.536µM*	x	0.501µM*
O=C(N/N=C/c1ccc(O)cc1)c1cccc(N/N=C/c2ccc(O)cc2)c1	x	0.891µM*	u	2.13µM*	x	0.562µM*
Fc1ccccc1-c1nc(-c2ccccc2)oc1NC1CCCCC1	18.9%	x	x	x	-4.2%	x
CC(=O)c1c(C)[nH]c(C(=O)Nc2cccc(S(=O)(=O)N(C)C)c2)c1C	11.2µM*	u	u	-17.8%	-2.0%	1.0%
CCc1cccc(C)c1NC(=O)C(C)Sc1nc2c(c(=O)[nH]1)CCCC2 (configuration not stated)	x	x	x	-3.4%	x	x
CN(C)CCn1c2c(c(SCC(=O)Nc3ccc(F)cc3F)nc1=O)CCC2	x	x	x	-1.1%	x	x
CN(C)c1ccc(/C=C/C(=O)c2ccccc2O)cc1	x	u	u	0.601µM*	-14.9%	3.55µM*
CCn1c(SCc2nc3ccccc3s2)nnc1-c1cccs1	u	u	u	15.1µM*	-4.9%	18.0%
COc1cc(-c2noc(-c3ccc(N4CCCCC4)c([N+](=O)[O-])c3)n2)cc(OC)c1OC	x	x	x	16.9µM*	x	x
N#Cc1ccc(CN2CCCC3(CCN(C(=O)c4cccc(F)c4)CC3)C2)cc1	-18.4%	x	x	x	-1.2%	x
CCOC(=O)c1ccccc1NC(=O)N1CCCn2nc(C)cc21	x	x	x	-2.6%	x	x
COc1ccc(-c2cn3cccnc3n2)cc1Br	u	11.6%	u	19µM*	-3.4%	11.8%
O=C(Nc1nnc(C2CC2)s1)C1COc2ccccc2O1 (configuration not stated)	5.62µM*	0.891µM*	4.11µM*	10.7µM*	-14.0%	2.82µM*
COC(=O)c1sc(-c2ccc(C(C)(C)C)cc2)cc1NC(=O)CSCC(=O)O	x	-1.8%	9.1%	3.38µM*	x	4.0%
CCOC(=O)c1ccc(NC(=S)Nc2ccccc2)cc1	u	-1.9%	8.1%	u	0.3%	1.2%
COc1ccc(C#Cc2ccc3c(c2)c(=O)c2ccccc2n3C)cc1	x	14.8%	-3.1%	12µM*	x	16.1%
